Assay results from PubChem BioAssay (Tox21).
Inconclusive results are not listed. The source made the active and inactive calls. Unless noted, calls follow the shape of the full dose curve.

Assays:
[1] = qHTS assay to identify small molecule agonists of the sonic hedgehog signaling (Shh) pathway (AID 1259368);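 also: NIH/3T3-derived 3T3Gli1-Luc cells carrying a stable Gli1-driven firefly luciferase reporter; series mostly up to about 92 µM; nearly all actives have a fitted effect of over 15% in size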
How it was run: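 Cells of a mouse NIH/3T3 clone stably expressing luciferase under the Gli1 transcriptional response element are exposed to test chemicals for 24 hr at 37 C. Pathway activation is detected as a rise in luminescence.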

[2] = qHTS assay to identify small molecule antagonists of the sonic hedgehog signaling (Shh) pathway (AID 1259369); also: nearly all actives have a fitted effect of over 45% in size
How it was run: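 Cells are plated and held 4hr at 37 C, compounds (DMSO) are pinned in, conditioned medium is added to stimulate the pathway, and after 24hr luciferase reagent is added for 30min before luminescence is read.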

[3] = target: Estrogen receptor beta (Homo sapiens) (UniProt Q92731); experiment: qHTS assay to identify small molecule agonists of the estrogen receptor beta (ER-beta) signaling pathway (AID 1259377; active = well fitted activation curve with a large enough effect in the signal ratio in the repeat runs, not every such curve was filed as active; the % refers to the signal ratio)
Chain of Estrogen receptor beta (Homo sapiens) (Q92731 whole entry, looked up): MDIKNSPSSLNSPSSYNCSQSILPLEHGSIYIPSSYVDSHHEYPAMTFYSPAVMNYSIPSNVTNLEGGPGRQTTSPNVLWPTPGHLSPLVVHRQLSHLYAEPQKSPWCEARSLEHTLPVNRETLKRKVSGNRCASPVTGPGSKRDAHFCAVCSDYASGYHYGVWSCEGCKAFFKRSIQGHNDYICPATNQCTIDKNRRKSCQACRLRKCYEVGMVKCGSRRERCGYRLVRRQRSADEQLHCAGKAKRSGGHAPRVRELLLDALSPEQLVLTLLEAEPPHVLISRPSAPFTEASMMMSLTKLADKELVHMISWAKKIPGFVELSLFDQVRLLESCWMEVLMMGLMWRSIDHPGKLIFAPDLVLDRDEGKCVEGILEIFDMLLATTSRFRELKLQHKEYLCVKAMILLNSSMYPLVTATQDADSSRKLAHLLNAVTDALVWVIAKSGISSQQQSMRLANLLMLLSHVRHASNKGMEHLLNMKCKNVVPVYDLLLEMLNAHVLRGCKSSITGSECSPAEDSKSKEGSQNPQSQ
How it was run: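 Reporter cells (HEK293T, ER-beta-UAS-bla) receive compounds or DMSO after a 6 hr pre-incubation. They then incubate 16 hr at 37C/5% CO2, and fluorescence from LiveBLAzer B/G substrate is measured after 2 hours at room temperature.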

[4] = target: Estrogen receptor beta (Homo sapiens) (UniProt Q92731); experiment: qHTS assay to identify small molecule antagonists of the estrogen receptor beta (ER-beta) signaling pathway (AID 1259378; active = well fitted inhibition curve with a large enough effect in the signal ratio in the repeat runs, not every such curve was filed as active; the % refers to the signal ratio)
How it was run: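 ER-beta-UAS-bla HEK293T cells in 2% charcoal-stripped FBS medium treated with compound plus 1nM final 17-beta-estradiol for 16 hr at 37C. Beta-lactamase reporter read by FRET substrate fluorescence after 2 hours at room temperature.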

[5] = qHTS assay to identify small molecule agonists of the androgen receptor (AR) signaling pathway in the presence of an antagonist - cell viability counter screen (AID 1259379; active = well fitted curve in the direction sought with a large enough effect in the repeat runs; an effect the other way counts as inactive or inconclusive;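 also: MDA-kb2 human breast cancer cells carrying an MMTV luciferase reporter; series mostly up to about 92 µM; nearly all actives have a fitted effect of over 25% in size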)
How it was run: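 Cytotoxicity is assessed by CellTiter-Fluor in MDA-kb2 cells carrying an MMTV-driven luciferase reporter. Cells receive 3.0uM nilutamide plus compounds at 15 concentrations and incubate 16 hr at 37C without CO2 before fluorescence reading.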

[6] = qHTS assay to identify small molecule agonists of the estrogen receptor beta (ER-beta) signaling pathway - cell viability counter screen (AID 1259380; active = well fitted curve in the direction sought with a large enough effect in the repeat runs; an effect the other way counts as inactive or inconclusive; also: nearly all actives have a fitted effect of over 30% in size)
How it was run: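 Cytotoxicity is measured in parallel with the reporter screen: after 16 hr compound exposure at 37C and a 2 hr LiveBLAzer step, CellTiter-Glo is added to the same ER-beta-UAS-bla HEK293T wells and luminescence read after 30 min.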

[7] = qHTS assay to identify small molecule antagonists of the estrogen receptor beta (ER-beta) signaling pathway - cell viability counter screen (AID 1259382; active = well fitted curve in the direction sought with a large enough effect in the repeat runs; an effect the other way counts as inactive or inconclusive; also: series mostly up to about 92 µM; nearly all actives have a fitted effect of over 55% in size)
How it was run: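 Cytotoxicity counter screen multiplexed with the beta-lactamase antagonist assay: GripTite HEK293T ER-beta-bla cells were treated 16 hr with test chemicals in the presence of 1nM 17-beta-estradiol, and viability was measured by CellTiter-Glo.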

[8] = target: Estrogen receptor (Homo sapiens) (UniProt P03372); experiment: qHTS assay to identify small molecule agonists of the estrogen receptor alpha (ER-alpha) signaling pathway in the presence of an antagonist (AID 1259383); also: top concentration of the series differs between compounds; nearly all actives have a fitted effect of over 15% in size
Chain of Estrogen receptor (Homo sapiens) (P03372 whole entry, looked up): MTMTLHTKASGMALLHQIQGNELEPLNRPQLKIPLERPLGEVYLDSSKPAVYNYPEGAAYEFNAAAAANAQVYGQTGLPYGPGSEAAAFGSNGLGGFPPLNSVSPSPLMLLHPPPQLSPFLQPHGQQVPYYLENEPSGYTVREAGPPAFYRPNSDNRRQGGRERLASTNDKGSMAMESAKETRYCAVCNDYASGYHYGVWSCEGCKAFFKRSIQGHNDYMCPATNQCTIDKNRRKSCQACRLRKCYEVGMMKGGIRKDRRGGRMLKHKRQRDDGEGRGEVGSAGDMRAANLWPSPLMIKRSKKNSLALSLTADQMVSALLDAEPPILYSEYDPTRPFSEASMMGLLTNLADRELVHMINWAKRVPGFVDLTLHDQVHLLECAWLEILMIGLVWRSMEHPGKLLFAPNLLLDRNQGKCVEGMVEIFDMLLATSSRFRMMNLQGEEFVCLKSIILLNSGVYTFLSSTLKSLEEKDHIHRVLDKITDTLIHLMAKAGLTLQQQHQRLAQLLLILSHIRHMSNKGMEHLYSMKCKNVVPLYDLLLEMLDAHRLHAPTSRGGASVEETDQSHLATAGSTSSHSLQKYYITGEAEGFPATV
How it was run: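 Agonist-mode confirmation in the presence of the ER antagonist ICI-182,780 at 10.0nM final. Breast-derived VM7Luc4E2 reporter cells were exposed to compounds for 22hr, and ERE-driven luciferase was quantified by luminescence.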

[9] = qHTS assay to identify small molecule agonists or antagonists of the thyroid stimulating hormone receptor (TSHR) signaling pathway - wild type cell line counter screen (AID 1259384)
How it was run: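 Wild-type Hek293 cells, 800/well, 18 h at 37C, then compound with Ro20-1724 for 30 min RT. cAMP by HTRF (cAMP-d2/anti-cAMP cryptate), 1 h RT, fluorescence read. 15 concentrations, triplicates.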

[10] = target: Thyrotropin receptor (Homo sapiens) (UniProt P16473); experiment: qHTS assay to identify small molecule antagonists of the thyroid stimulating hormone receptor (TSHR) signaling pathway (AID 1259385); also: nearly all actives have a fitted effect of over 20% in size
Chain of Thyrotropin receptor (Homo sapiens) (P16473 whole entry, looked up): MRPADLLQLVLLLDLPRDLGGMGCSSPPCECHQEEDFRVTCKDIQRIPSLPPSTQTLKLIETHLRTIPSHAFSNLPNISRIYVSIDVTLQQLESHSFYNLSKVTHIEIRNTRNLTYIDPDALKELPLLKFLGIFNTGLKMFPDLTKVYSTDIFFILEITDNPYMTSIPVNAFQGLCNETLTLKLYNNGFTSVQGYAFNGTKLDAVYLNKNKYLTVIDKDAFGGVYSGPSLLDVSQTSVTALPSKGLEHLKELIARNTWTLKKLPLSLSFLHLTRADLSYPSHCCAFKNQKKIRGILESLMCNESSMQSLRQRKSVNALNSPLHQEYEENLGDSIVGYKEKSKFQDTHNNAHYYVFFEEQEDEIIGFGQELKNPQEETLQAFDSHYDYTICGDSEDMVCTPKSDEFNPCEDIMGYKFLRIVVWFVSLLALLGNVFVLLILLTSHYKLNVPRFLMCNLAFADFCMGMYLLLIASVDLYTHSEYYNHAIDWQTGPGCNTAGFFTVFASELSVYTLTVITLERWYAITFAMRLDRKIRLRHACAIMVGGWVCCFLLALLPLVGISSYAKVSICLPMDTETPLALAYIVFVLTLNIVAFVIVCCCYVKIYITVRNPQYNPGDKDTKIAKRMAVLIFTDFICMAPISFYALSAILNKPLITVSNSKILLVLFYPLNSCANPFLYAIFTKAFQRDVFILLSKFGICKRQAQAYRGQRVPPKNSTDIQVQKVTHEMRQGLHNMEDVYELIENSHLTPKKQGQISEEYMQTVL
How it was run: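 TSHR-HEK293 cells (800/well) plated 18 h, then compounds with Ro20-1724 and TSH at 1.5 ng/mL final, 30 min at room temperature. cAMP quantified by HTRF (cAMP-d2/anti-cAMP-cryptate, 1 h); 15 concentrations in triplicate.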

[11] = qHTS assay to identify small molecule agonists of the estrogen receptor alpha (ER-alpha) signaling pathway in the presence of an antagonist - cell viability counter screen (AID 1259386; active = well fitted curve in the direction sought with a large enough effect in the repeat runs; an effect the other way counts as inactive or inconclusive;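 also: series mostly up to about 92 µM; cells exposed to compounds for 22 h at 37 °C before the viability read; nearly all actives have a fitted effect of over 30% in size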)
How it was run: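 Cytotoxicity was measured in parallel with the ERE-luciferase agonist screen, in the same wells. The cells were VM7Luc4E2, which endogenously express ER-alpha, and treatment was with compounds plus 10.0nM ICI-182,780 for 22hr.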

[12] = target: Progesterone receptor (Homo sapiens) (UniProt P06401); experiment: qHTS assay to identify small molecule agonists of the progesterone receptor (PR) signaling pathway (AID 1346784); also: nearly all actives have a fitted effect of over 30% in size
Chain of Progesterone receptor (Homo sapiens) (P06401 whole entry, looked up): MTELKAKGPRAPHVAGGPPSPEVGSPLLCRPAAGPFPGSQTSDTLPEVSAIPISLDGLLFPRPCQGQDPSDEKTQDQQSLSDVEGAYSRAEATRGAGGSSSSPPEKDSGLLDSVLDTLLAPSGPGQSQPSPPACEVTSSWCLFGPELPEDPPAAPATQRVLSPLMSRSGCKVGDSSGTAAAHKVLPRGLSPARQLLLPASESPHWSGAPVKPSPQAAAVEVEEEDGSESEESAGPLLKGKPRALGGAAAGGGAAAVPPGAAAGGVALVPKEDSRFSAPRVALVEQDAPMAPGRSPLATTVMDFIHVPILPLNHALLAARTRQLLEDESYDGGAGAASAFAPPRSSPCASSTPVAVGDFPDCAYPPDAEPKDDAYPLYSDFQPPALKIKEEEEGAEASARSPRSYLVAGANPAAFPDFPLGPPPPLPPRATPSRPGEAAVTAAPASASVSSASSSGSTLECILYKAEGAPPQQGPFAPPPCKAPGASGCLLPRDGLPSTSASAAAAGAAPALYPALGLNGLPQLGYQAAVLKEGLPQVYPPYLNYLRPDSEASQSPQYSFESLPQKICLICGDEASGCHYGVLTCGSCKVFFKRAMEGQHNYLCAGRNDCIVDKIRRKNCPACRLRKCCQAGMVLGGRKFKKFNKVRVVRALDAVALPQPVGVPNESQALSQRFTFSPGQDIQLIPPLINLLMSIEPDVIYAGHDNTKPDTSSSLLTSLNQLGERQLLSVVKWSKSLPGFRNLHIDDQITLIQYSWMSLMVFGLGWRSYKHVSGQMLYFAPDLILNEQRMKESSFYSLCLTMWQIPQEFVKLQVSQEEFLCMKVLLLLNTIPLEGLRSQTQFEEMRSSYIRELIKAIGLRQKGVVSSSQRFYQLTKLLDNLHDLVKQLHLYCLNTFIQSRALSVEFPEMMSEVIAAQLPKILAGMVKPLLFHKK
How it was run: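 Reporter assay, GripTite PR-UAS-bla HEK 293T cells: 16 hr exposure to DMSO-dissolved compounds at 37C, 5% CO2, in steroid-depleted (2% charcoal-stripped FBS) medium; beta-lactamase measured by FRET fluorescence.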

[13] = target: Progesterone receptor (Homo sapiens) (UniProt P06401); experiment: qHTS assay to identify small molecule antagonists of the progesterone receptor (PR) signaling pathway (AID 1346795; active = well fitted inhibition curve with a large enough effect in the signal ratio in the repeat runs, not every such curve was filed as active; the % refers to the signal ratio)
How it was run: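 Stimulus R5020 at 1 nM final; cells HEK293T PR-UAS-bla; medium with 2% charcoal-stripped FBS; compound exposure 16 hr at 37C, 5% CO2; detection by FRET beta-lactamase substrate, 2 hr, room temperature.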

[14] = qHTS assay to identify small molecule antagonists of the progesterone receptor (PR) signaling pathway - cell viability counter screen (AID 1346798; active = well fitted curve in the direction sought with a large enough effect in the repeat runs; an effect the other way counts as inactive or inconclusive; also: series mostly up to about 92 µM; nearly all actives have a fitted effect of over 50% in size)
How it was run: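 In the same plates used for the beta-lactamase readout, cell viability of compound- and R5020-treated PR-UAS-bla HEK293T cells (16 hr, 37C) was assessed by CellTiter-Glo luminescence.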

[15] = qHTS assay to identify small molecule agonists of the progesterone receptor (PR) signaling pathway - cell viability counter screen (AID 1346799); also: nearly all actives have a fitted effect of over 45% in size
How it was run: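 Multiplexed viability read: CellTiter-Glo luminescence, 30 min RT, following LiveBLAzer FRET measurement on PR-UAS-bla HEK293T cells exposed to compounds 16 hr.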

[16] = qHTS assay to identify small molecule antagonists of the TGF-beta/Smad signaling pathway - cell viability counter screen (AID 1346824; active = well fitted curve in the direction sought with a large enough effect in the repeat runs; an effect the other way counts as inactive or inconclusive; also: nearly all actives have a fitted effect of over 50% in size)
How it was run: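 SBE-bla HEK 293T cells, incubated overnight, then compound plus 0.25 ng/mL TGF-beta1 (stock added) for 5 hr at 37 C. Viability was read in the same wells by CellTiter-Glo luminescence after 30 min at room temperature.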

[17] = target: Thyrotropin-releasing hormone receptor (Homo sapiens) (UniProt P34981); experiment: qHTS assay to identify small molecule antagonists of the thyrotropin-releasing hormone receptor (TRHR) signaling pathway (AID 1346877; active = well fitted inhibition curve with a large enough effect in the repeat runs, not every such curve was filed as active; also: series mostly up to about 51 µM)
Chain of Thyrotropin-releasing hormone receptor (Homo sapiens) (P34981 whole entry, looked up): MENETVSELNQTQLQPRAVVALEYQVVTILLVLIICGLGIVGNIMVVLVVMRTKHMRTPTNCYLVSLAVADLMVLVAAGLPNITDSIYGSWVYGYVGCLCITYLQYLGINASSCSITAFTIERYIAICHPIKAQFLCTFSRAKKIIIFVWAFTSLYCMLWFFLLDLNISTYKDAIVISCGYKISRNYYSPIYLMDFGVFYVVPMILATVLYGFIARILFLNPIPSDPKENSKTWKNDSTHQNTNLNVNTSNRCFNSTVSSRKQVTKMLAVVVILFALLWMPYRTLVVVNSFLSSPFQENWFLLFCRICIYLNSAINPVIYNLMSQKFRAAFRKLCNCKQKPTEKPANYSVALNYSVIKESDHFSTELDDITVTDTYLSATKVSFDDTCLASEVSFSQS
How it was run: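 Antagonism is measured as suppression of the calcium response to 1 nM TRH in TRHR-HEK293 cells that have been dye-loaded for 2 h at 37 °C after overnight plating. Each compound is tested at 15 concentrations in triplicate.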

[18] = qHTS assay to identify small molecule agonists of the TGF-beta/Smad signaling pathway - cell viability counter screen (AID 1346829; active = well fitted curve in the direction sought with a large enough effect in the repeat runs; an effect the other way counts as inactive or inconclusive; also: top concentration of the series differs between compounds; nearly all actives have a fitted effect of over 45% in size)
How it was run: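 SBE-bla HEK 293T cells plated overnight, compound exposure 5 hr at 37 C. Viability read in the same wells by CellTiter-Glo luminescence after 30 min at room temperature, following the beta-lactamase read.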

[19] = qHTS assay to identify small molecule agonists of the TGF-beta/Smad signaling pathway (AID 1346859; active = well fitted activation curve with a large enough effect in the signal ratio in the repeat runs, not every such curve was filed as active; the % refers to the signal ratio; also: series mostly up to about 77 µM)
How it was run: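 Screening used HEK 293T SBE-bla cells at 4,000/well. Test agents: 5 hr, 37 C. Detection: FRET substrate, 2 hr RT, then excitation 405 nm with emissions at 460 and 530 nm.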
% is scaled to controls: 0 for no effect and ±100 for the full control effect.

CCCCCCCCCCCCCC=O
inactive: activity change [1] -0.008% [at 8.39 µM] | activity change, negative = inhibition [2] 13.4% [at 8.39 µM] | activation [3] 5.64% [at 8.39 µM] | activity, negative = inhibition [4] -23.6% [at 8.39 µM] | activity change, negative = cytotoxicity [5] -0.261% [at 8.39 µM] | activity change, negative = cytotoxicity [6] -3.43% [at 8.39 µM] | activity change, negative = cytotoxicity [7] -3.46% [at 8.39 µM] | activation [8] -0.924% [at 8.39 µM] | cAMP activity change [9] 0.631% [at 8.39 µM] | activity change, negative = inhibition [10] -5.31% [at 8.39 µM] | activity change, negative = cytotoxicity [11] 2.15% [at 8.39 µM] | activation [12] -0.302% [at 8.39 µM] | activity change, negative = inhibition [13] 6.1% [at 8.39 µM] | activity change, negative = cytotoxicity [14] 2% [at 8.39 µM] | activity change, negative = cytotoxicity [15] 5.7% [at 8.39 µM] | viability change, negative = cytotoxic [16] 6.5% [at 6.97 µM] | activity, negative = inhibition [17] -5.43% [at 4.65 µM]

c1cnc(N2CCN(Cc3ccc4c(c3)OCO4)CC2)nc1
inactive: outcome [1] | Potency [2] | outcome [3] | outcome [4] | Potency [5] | Potency [6] | Potency [7] | Potency [8] | outcome [9] | Potency [10] | Potency [11] | Potency [12] | Potency [13] | Potency [14] | Potency [15] | Potency [16] | outcome [18] | outcome [19] | outcome [17]

COC(=O)NN
inactive: outcome [1] | Potency [2] | outcome [3] | outcome [4] | Potency [5] | Potency [6] | Potency [7] | Potency [8] | outcome [9] | Potency [10] | Potency [11] | Potency [12] | Potency [13] | Potency [14] | Potency [15] | Potency [16] | outcome [18] | outcome [19] | outcome [17]

NC(=O)c1ccc(N)cc1
inactive: outcome [1] | Potency [2] | outcome [3] | outcome [4] | Potency [5] | Potency [6] | Potency [7] | Potency [8] | outcome [9] | Potency [10] | Potency [11] | Potency [12] | Potency [13] | Potency [14] | Potency [15] | Potency [16] | outcome [19]

CC(C)OC(=O)c1ccccc1
inactive: outcome [1] | Potency [2] | outcome [3] | outcome [4] | Potency [5] | Potency [6] | Potency [7] | Potency [8] | outcome [9] | Potency [10] | Potency [11] | Potency [12] | Potency [13] | Potency [14] | Potency [15] | Potency [16] | outcome [19]

NCCCNCCSP(=O)(O)O
inactive: activity change [1] -0.244% [at 8.39 µM] | activity change, negative = inhibition [2] 21.5% [at 8.39 µM] | activation [3] -1.24% [at 8.39 µM] | activity, negative = inhibition [4] 13.1% [at 8.39 µM] | activity change, negative = cytotoxicity [5] 9.45% [at 8.39 µM] | activity change, negative = cytotoxicity [6] 0.895% [at 8.39 µM] | activity change, negative = cytotoxicity [7] 1.8% [at 8.39 µM] | activation [8] -0.349% [at 8.39 µM] | cAMP activity change [9] -0.261% [at 8.39 µM] | activity change, negative = inhibition [10] -3.62% [at 8.39 µM] | activity change, negative = cytotoxicity [11] -0.352% [at 8.39 µM] | activity change, negative = cytotoxicity [14] 1.3% [at 8.39 µM] | activity change, negative = cytotoxicity [15] 17.5% [at 8.39 µM] | viability change, negative = cytotoxic [16] 10.3% [at 6.97 µM] | activity change, negative = cytotoxicity [18] -10% [at 6.97 µM] | activity, negative = inhibition [17] 2.65% [at 4.65 µM]

C[C@H](NC(CCc1ccccc1)C(=O)O)C(=O)N1CCC[C@H]1C(=O)O (stereo partly drawn)
inactive: outcome [1] | Potency [2] | outcome [3] | outcome [4] | Potency [5] | Potency [6] | Potency [7] | Potency [8] | outcome [9] | Potency [10] | Potency [11] | Potency [12] | Potency [13] | Potency [14] | Potency [15] | Potency [16] | outcome [19] | outcome [17]
